Compound activity (PubChem BioAssay)
Shown are actives, neighbours in structure and some others; about 19% of the full set was active somewhere.
MCF10A rerep: induces DNA re-replication in MCF 10a normal breast cells; MCF 10A DNA re-replication, Hoechst nuclear intensity, 48 h; Potency, µM (top dose mostly 46.1 µM), without a hit: top-dose activity, positive = re-replication, actives largely listed as activators; 350,000 tested, 2.9% active; AID 624296; further: potency means the concentration at half of the fitted maximal effect; % of control where 0% means no effect; nearly all actives have a fitted effect of over 50% in size
DT40 TDP1 no CPT: qHTS for Inhibitors of human tyrosyl-DNA phosphodiesterase 1 (TDP1): qHTS in cells in absence of CPT; 420,000 tested, 15% active; AID 686978, 2013; Potency, µM (titrated, usually from 46.2 µM), for inactives: at the highest dose activity change, negative = growth inhibition, usual class: inhibitors; DT40 Tdp1-/- hTDP1 cells, no CPT, ATP luminescence, 48 h; further: potency means the concentration at half of the fitted maximal effect; on the % scale 0 is the no-effect control and ±100 the full control effect; nearly all actives have a fitted effect of over 55% in size
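Readout: luminescence from CellTiter-Glo after 30 min in the dark at RT. Cells: DT40 Tdp1-/- with stable hTDP1, 400/well. Exposure: compounds alone, ≥48 hr, 37 °C.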
IL1B secr inh: inhibitors of inflammasome signaling (IL-1 beta secretion) | THP-1 LPS/ATP IL-1B secretion, AlphaLISA, 16 h; hits give low values | activity change, % at 57.5 µM | 360,000 tested, 4.7% active | AID 743279; in the data active means activity change below about -50%; inconclusive means mostly about -30% to -49%; further: on the % scale 0 is the no-effect control and ±100 the full control effect
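THP-1 cells pretreated 1 hr with compounds (up to 57.5 uM final), then stimulated with LPS (250 ng/mL final) plus ATP (1.25 mM final); secreted IL-1B measured by AlphaLISA after 16 hr, decreased signal indicating inhibition.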
TDP1 cell CPT: DT40-hTDP1 cell growth loss with CPT; 420,000 tested, 12% active; chicken DT40 Tdp1-/-;hTDP1 cells + 20 nM CPT, ATP luminescence, 48 h; AID 686979; Potency, µM (series often up to 46.2 µM), inactives show at the highest dose activity change, negative = growth inhibition, usual class: inhibitors; further: potency means the concentration at half of the fitted maximal effect; on the % scale 0 is the no-effect control and ±100 the full control effect; nearly all actives have a fitted effect of over 55% in size
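Cell growth measured by CellTiter-Glo luminescence after a minimum 48 h, 37 C compound exposure with 20 nM CPT in Tdp1-knockout DT40 cells stably expressing hTDP1, seeded 400/well; qHTS titration format.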
Chronic BCR inh: inhibitors of chronic active B-cell receptor signaling. ABC-DLBCL IkBa-CBG/CBR reporter, luminescence ratio, 4 h. Potency, µM (top dose mostly 46.1 µM), for inactives: at the highest dose activity change, negative = inhibition, most hits filed as inhibitors. 340,000 tested, 0.05% active; active means well fitted inhibition curve with a large enough effect in the signal ratio, with a control signal flat, not every such curve was filed as active; inconclusive means small, poorly fitted or top-dose-only effect, or effect the other way, or a change in a side signal; the % refers to the signal ratio;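 further: potency means the concentration at half of the fitted maximal effect; plate controls were basal doxycycline-induced cells for no effect and cells given 10 µM MG132 for full effect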
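Cell line TMD8 (human ABC DLBCL), stably expressing tet-inducible CBG68-IkBa fusion and CBR; IMDM/0.5% FBS; cpd up to 46 uM; dox induction, 4 h, 37C/5% CO2; dual luminescence; green/red ratio; MG132 control.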
SW480 rerep: induces DNA re-replication in SW480 colon adenocarcinoma cells | Potency, µM (highest dose often 46.1 µM), for the others: at the top dose re-replication activation, most hits filed as activators | SW480 DNA re-replication, Hoechst DNA content imaging, 48 h | 340,000 tested, 1.8% active; further: potency means the concentration at half of the fitted maximal effect; % of control where 0% means no effect; nearly all actives have a fitted effect of over 55% in size
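Treated cells incubate 48 hr (37 C, 5% CO2), are stained 40 min with Hoechst, and nuclear fluorescence is enumerated; a rise in nuclei with high DNA signal marks re-replication.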
* hit, by the source's call; i = inactive; ? = inconclusive; . = no result given; [ ] = another dose, or the depositor's remark. Unless noted, the call rests on the fitted dose curve; in most records, active means well fitted curve in the direction sought with a large enough effect; inconclusive means small, poorly fitted or top-dose-only effect, or another doubt; inactive means no such curve, though single readings can be large; an effect the other way counts as inactive or inconclusive.

SMILES	MCF10A rerep	DT40 TDP1 no CPT	IL1B secr inh	TDP1 cell CPT	Chronic BCR inh	SW480 rerep
CCC(NS(=O)(=O)c1ccc2c(c1)NC(=O)C(C)C(=O)N2)c1cccs1 (centres undefined)	2.1%	-6.1%	44.0	-17.3%	15.5%	-18.8%
CCOC(=O)c1ccc(NC(=O)CC2Sc3ncnn3C2=O)cc1 (centres undefined)	?	6.51µM*	?	5.8µM*	2.3%	-1.2%
CN1c2ccccc2-c2ccccc2S1(=O)=O	11.9%	?	29.5	31.6µM*	.	-27.3%
CCCS(=O)(=O)Nc1cc(-c2cn3ccc(C)cc3n2)ccc1C	.	?	.	-7.1%	.	.
Cc1ccc(C2=Nc3ccccc3N(CC(=O)NCc3ccc(Cl)cc3)C(=O)C2)cc1C	.	14.6µM*	.	?	.	.
COc1ccc(C(=O)N2CCN(c3ccccc3)CC2)cc1S(=O)(=O)N1CCCC1	13.0%	-24.8%	i	-26.5%	-1.3%	?
Oc1ccc(Oc2ccc(Oc3ccc(O)cc3)cc2)cc1	17.3%	4.11µM*	53.7	5.8µM*	?	27.1%
Cc1nc2c(Br)cc(Br)cc2c(=O)n1-c1ccccc1NC1OCC(O)C(O)C1O (centres undefined)	?	8.2µM*	-12.5	7.31µM*	.	?
CN(CC(=O)Nc1cccc(S(=O)(=O)N(C)C)c1)Cc1ccccc1	8.5%	?	13.3	-28.3%	13.8%	-1.8%
CCCC/C=C/C(NC(=O)CCc1ccccc1)c1ccccc1 (centres undefined)	?	?	-4.3	?	2.7%	-8.8%
CN(C)S(=O)(=O)c1cccc(NC(=O)COC(=O)c2ccc3ccccc3n2)c1	0.9%	6.3%	25.7	0.7%	2.7%	-3.5%
CCOC(=O)c1sc2ccccc2c1S(=O)(=O)Nc1ccc(CC)cc1	.	23.1µM*	.	?	7.2%	.
COc1cc(OC)cc(-c2nnc(NC(=O)c3ccc4c(c3)OCCO4)o2)c1	5.2%	8.2µM*	-2.8	10.3µM*	-1.2%	-10.1%
Cc1sc2ncnc(NCC(c3ccco3)N(C)C)c2c1C (centres undefined)	2.4%	?	16.8	-20.9%	3.8%	0.0%
COc1cccc(C(=O)NCCS(=O)(=O)N2CCC(C)CC2)c1	6.2%	-0.8%	-4.3	-3.0%	-2.3%	-4.2%
COc1cccc(-c2cnc(C(O)c3ccc(OC)c(F)c3)[nH]2)c1 (centres undefined)	.	-16.6%	-2.0	?	.	.
COc1ccc(Cn2nnnc2C(c2cc3ccc(OC)cc3[nH]c2=O)N2CCCCCC2)cc1 (centres undefined)	4.5%	23.1µM*	-13.1	16.4µM*	2.6%	-6.9%
O=C(NCCc1ccc(Cl)cc1)c1cc(S(=O)(=O)N2CCCCC2)c[nH]1	0.6%	9.2µM*	9.7	23.1µM*	?	2.0%
CC(=O)N1CCN(C(C(=O)Nc2c(C)cccc2C)c2cccc(F)c2)CC1 (centres undefined)	.	0.8%	-3.0	1.5%	.	.
COc1ccc(CN(C)C(=O)c2[nH]c(C)c(C(C)=O)c2C)cc1F	3.8%	14.6µM*	61.4	?	-9.0%	5.2%
CCc1ccc(NC(=O)CSc2nnnn2C)cc1	5.4%	-11.0%	-17.1	7.6%	-3.8%	-1.2%
CC(NS(=O)(=O)c1ccc(Br)cc1)C(c1cccs1)N1CCOCC1 (centres undefined)	-3.5%	?	10.3	18.4µM*	2.5%	-16.2%
c1ccc(COc2ccc(-c3cc4nc(NCCOc5ccccc5)ccn4n3)cc2)cc1	.	?	50.9	23.1µM*	.	.
Cc1ccc(NC(=O)C(Cc2ccccc2)NS(=O)(=O)c2ccc3c(c2)c(=O)n(C)c(=O)n3C)cc1 (centres undefined)	.	?	.	16.4µM*	.	.
CCNc1ccc(C(=O)OCC(=O)N(Cc2ccccc2)C(C)(C)C)cc1[N+](=O)[O-]	0.7%	?	10.3	14.6µM*	-5.1%	-2.5%
SMILES	MCF10A rerep	DT40 TDP1 no CPT	IL1B secr inh	TDP1 cell CPT	Chronic BCR inh	SW480 rerep
CCCN(CC(=O)Nc1cc(Cl)ccc1Cl)C(=O)CN1C(=O)C2CCCCC2C1=O (centres undefined)	2.2%	-18.4%	0.0	-6.2%	?	1.0%
CCS(=O)(=O)N1CCC(C(=O)Nc2ccc3c(c2)CCC3)CC1	-16.3%	-12.5%	8.7	-19.3%	-4.3%	-4.6%
CCOc1cc(CNCc2cccnc2)cc(Br)c1OCC(N)=O	0.8%	-4.3%	23.3	-6.6%	1.4%	-6.0%
CCc1ccc(CNC(=O)CC2C(=O)NCCN2Cc2ccccc2F)nc1 (centres undefined)	18.4%	5.17µM*	9.7	-17.9%	0.3%	111.5%
Clc1ccc(C#Cc2cccnc2)cc1	-1.8%	3.6%	23.4	-20.4%	?	-0.1%
Cc1ccccc1C(=O)c1ccccc1C(=O)c1ccccc1	10.9%	16.4µM*	-1.1	?	.	-0.1%
Cc1oc(-c2cccs2)cc1C(=O)N1CCCC(C)(C(=O)O)C1 (centres undefined)	.	-14.9%	26.9	0.8%	.	.
C=NCc1cc2c(OC[C@@H](O)CNC(C)(C)C)cccc2[nH]1	.	-0.3%	.	5.6%	.	.
